Consider 40 compounds from PubChem BioAssay (NCATS).

Structures are written as SMILES. Records with an inconclusive call do not appear. Active and inactive are the calls of the source. Calls follow the shape of the dose curve; as a rule, active = well fitted inhibition curve with a large enough effect; inconclusive = small, poorly fitted or top-dose-only effect; inactive = no such curve, though single readings can be large or run the other way.
Potency is read from the fitted curve at half-maximal effect.

The nature of the test: qHTS assay for measurement of the activity of small molecule inhibitors on Zika virus induced Caspase-3 activity in human iPSC derived neural progenitor cells (hNPCs) (AID 1224857). Also: nearly all actives have a fitted effect of over 65% in size. As to activity change, negative = inhibition: % of control where 0% means no effect. The conditions noted are these: hNPCs ZIKV-induced caspase-3/7, Caspase-Glo luminescence, 6 h; series mostly up to 45.7 µM; activity change, negative = inhibition: at the top concentration. From the text:
National Center for Advancing Translational Sciences [NCATS]
Johns Hopkins University School of Medicine
Increase in the Caspase-3 activity indicates an activation of apoptosis cell death pathway caused by Zika virus infection in certain types of neuronal cells including human neural progenitor cells (hNPCs), astrocytes, and astrocytoma cell line (SNB-19). This cell-based caspase-3 activity assay measures the increased caspase-3 activity in the human iPSC derived neural progenitor cells (hNPCs) after a 6-hour Zika virus infection with a luminescence readout. A decrease in the luminescence signal in this assay by small molecule treatment indicates an inhibitory effect of that small molecule on the Zika virus induced caspase-3 activity that may correlate with its effect on reduction of Zika virus caused cell death.
The medium for hNPCs consists of DMEM/F12, N2 supplement (ThermoFisher, Cat.# 17502048), NEAA (ThermoFisher, Cat. # 11140050), 2 ug/ml heparin, 2 uM cyclopamine, and B27 (ThermoFisher, Cat. # 17504044). A Caspase-Glo 3/7 assay kit (catalog number G8092; Promega, Madison, WI) was used to detect caspase-3 activity induced by Zika virus infection in human cells. The reagent mixture was reconstituted as described in the protocol from the manufacturer. Polystyrene tissue culture treated and PDL coated white plates were obtained from Greiner Bio-One (Monroe, NC). Cells were seeded in 384- or 1536-well assay plates and cultured at 37 C with 5% CO2 for 16 to 20 hours. The typical cell seeding density in the 1536-well plate assay is 350 cells/well in 3 ul medium for hNPCs in tissue culture treated plates. Compounds were added to cells and incubated for one hour before addition of ZIKV solution to cells (2 FFU/cell). After incubation at 37 C with 5% CO2 for 6 hours, the reagent mixture of Caspase-Glo 3/7 assay kit was added to each well, followed by incubation at room temperature for 30 minutes. The luminescence intensity of the assay plates was measured using a ViewLux plate reader (PerkinElmer). Data were normalized by using the cell-containing wells without ZIKV as a negative control (0% induction of caspase 3/7 activity) and wells containing ZIKV infected cells (Caspase-3 activity induced) as a positive control (100% induction of caspase 3 activity). The percentage inhibitions of the increased Caspase-3 activity by small molecule inhibitors were then calculated.
A general note: Quantitative high-throughput screening tests each substance at several concentrations.
On to `CN1CC[C@@]2(C)c3cc(OC(=O)Nc4ccccc4)ccc3N(C)[C@@H]12`, for which the Potency was 10 µM (active).

Take `Cc1sc2ccccc2c1CC1=NCCN1`: the “activity change, negative = inhibition” value was -9.22% (inactive). With `Cc1[nH]c2ccc(O)cc2c1CCN`, the “activity change, negative = inhibition” value was 2.33% (inactive). With `CC(N)Cc1c[nH]c2ccc(OCc3cccs3)cc12` (stereo not given), the “activity change, negative = inhibition” value is 8.03% (inactive). Consider `O=C1/C(=C/c2ccccc2)C[C@@]2(O)[C@H]3Cc4ccc(O)c5c4[C@@]2(CCN3CC2CC2)[C@H]1O5`, for which the “activity change, negative = inhibition” value was -17.3% (inactive). Regarding `CC(C)(C)OC(=O)NC1[C@H]2CNC[C@@H]12` (stereo not given in full), the “activity change, negative = inhibition” value was 4.68% (inactive).

For the compound `C[N+]1(C)CCOC(O)(c2ccc(-c3ccc(C4(O)C[N+](C)(C)CCO4)cc3)cc2)C1` (stereo not given), the “activity change, negative = inhibition” value is -20.5% (inactive). Consider `CCCN(CCC)CCc1ccc(O)c(O)c1`, for which the “activity change, negative = inhibition” value is -3.43% (inactive). The same measure, in the same setting: then `NC(N)=NOCC[C@H](N)C(=O)O`, with -6.5% (inactive); and `CC1OC1P(=O)(O)O` (stereo not given), with -4.1% (inactive); and `CC(N)Cc1c[nH]c2ccc(O)cc12` (stereo not given), with -10.1% (inactive).

`C[N+](C)(C)CCOC(=O)CBr`: the “activity change, negative = inhibition” value was 0.236% (inactive). In the case of `CCS(=O)(=O)Nc1cccc(C(=C2CCCCC2)c2cnc[nH]2)c1`, the “activity change, negative = inhibition” value is 11.4% (inactive). With `NCC(CP(=O)(O)O)c1ccc(Cl)cc1` (stereo not given), the “activity change, negative = inhibition” value is -5.7% (inactive). Still for that read-out and setting: the value for `Nc1ccc(CCN2CCN(c3cccc(C(F)(F)F)c3)CC2)cc1` was -10.2% (inactive); that for `COc1ccc2[nH]cc(CCN)c2c1` was -2.95% (inactive). On the same count and under the same terms, the value for `NC(CCCCCP(=O)(O)O)C(=O)O` (stereo not given) was -13.7% (inactive); that for `C[N+]1(C)CCN(c2ccccc2)CC1` was -7.79% (inactive).

Consider `C[N+]1(C)CCc2cc3c(cc2[C@H]1[C@@H]1OC(=O)c2c1ccc1c2OCO1)OCO3`, for which the “activity change, negative = inhibition” value is 2.79% (inactive). `CN1CCC[C@@H]1Cc1c[nH]c2ccc(Nc3ncccc3[N+](=O)[O-])cc12`: the “activity change, negative = inhibition” value is -2.57% (inactive). On the same count and under the same terms, then `[Cl-].[Cl][Pt].[NH2-].[NH2-].c1ccncc1`, with -18.8% (inactive).

With `CCOC(=O)c1ncn2c1[C@@H]1CCCN1C(=O)c1cc(OC)ccc1-2`, the “activity change, negative = inhibition” value was -4.37% (inactive). Same read-out and setting: then `c1ccc2c(N3CCNCC3)cccc2c1`, with 19.6% (inactive); and `CC(C)(C)c1cc(C=C(C#N)C#N)cc(C(C)(C)C)c1O`, with 26.1% (inactive); and `Cc1o[nH]c(=O)c1CC(N)C(=O)O` (stereo not given), with -8.38% (inactive).

`CC(N)c1cccc(Cl)c1Cl` (stereo not given): the “activity change, negative = inhibition” value was 6.18% (inactive). The same measure, in the same setting: the value for `OCc1cnc[nH]1` was -16.5% (inactive).

On to `Oc1ccc2c3c1O[C@H]1c4[nH]c5ccccc5c4C[C@@]4(O)C(C2)N(CC2CC2)CCC314` (stereo not given in full), for which the “activity change, negative = inhibition” value is 1.5% (inactive). The same measure, in the same setting: then `CC(N)[C@H](O)c1ccc(O)c(O)c1` (stereo not given in full), with 43.9% (inactive); and `CC1(C(=O)O)C2CCC(O2)C1(C)C(=O)O` (stereo not given), with -6.98% (inactive); and `Clc1ccc(N2CC3CCC(C2)N3)nn1`, with 0.55% (inactive). Consider `NNC(=O)c1ccc(O)cc1`, for which the “activity change, negative = inhibition” value is -17.7% (inactive). In the case of `CC(C)CC(NP(=O)(O)O[C@@H]1O[C@@H](C)[C@H](O)[C@@H](O)[C@H]1O)C(=O)NC(Cc1c[nH]c2ccccc12)C(=O)O` (stereo not given in full), the “activity change, negative = inhibition” value is 49.6% (inactive). In the case of `CCn1cnc2c(Nc3cccc(Cl)c3)nc(N[C@@H]3CCCC[C@@H]3N)nc21`, the “activity change, negative = inhibition” value was 27.5% (inactive).

Regarding `C=CCN1CCC23c4c5ccc(O)c4O[C@H]2C(=O)CC[C@@]3(O)C1C5` (stereo not given in full), the “activity change, negative = inhibition” value was 2.12% (inactive).

Take `N[C@@]1(C(=O)O)CC[C@@H](C(=O)O)C1`: the “activity change, negative = inhibition” value is 7.43% (inactive).

`CCCN(CCC)[C@H]1CCc2c(F)ccc(O)c2C1`: the “activity change, negative = inhibition” value is 19.4% (inactive). For `NCC(O)c1cc(O)c(O)cc1F` (stereo not given), the “activity change, negative = inhibition” value was 4.59% (inactive). For `NCCCP(=O)(O)O`, the “activity change, negative = inhibition” value is 0.853% (inactive). Turning to `C[C@]12Cc3cn4c(nc3C=C1CCC1C2CC[C@@]2(C)[C@H]1CC[C@@]2(O)C#N)nc1ccccc14` (stereo not given in full), the “activity change, negative = inhibition” value was -3.28% (inactive).
